M1 antag – blocks the rat M1 muscarinic receptor response to acetylcholine. B-score at 10 µM. CHO-M1 cells, Fluo-4 calcium, ACh EC80 antagonist mode; active compounds read low. P08482. hit rate 3.4% among 64,000;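 active = calcium fluorescence response, raw or row-and-column corrected B-score, differing from the plate sample mean either way at a set confidence level, mostly lower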
M1 ag – agonists of M1 muscarinic receptor. CHO-M1 cells, Fluo-4 calcium fluorescence, agonist mode; active compounds read high. B-score at 10 µM. hit rate 3% among 64,000. AID 626;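 active = fluorescence rise, raw or as B-score row- and column-corrected plate score, outside the 99.7% band of its plate's samples, either direction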
Cav32 inh – inhibitors of human Cav3.2 T-type calcium channel; O95180; B-score at 10 µM; Cav3.2-expressing cells, Fluo-4 calcium fluorescence FDSS; active compounds read low; hit rate 4% among 100,000;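 active = single-dose well whose peak fluorescence ratio is a statistical outlier from its plate by either plate-standardised score or position-corrected B-score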
PLAP act – activates human placental alkaline phosphatase; hit rate 1.2% among 96,000; purified PLAP enzyme, luminescent substrate read-out; active compounds read high; activation fold at 20 µM; in the data active = activation fold above about 2
Target sequence (P05187 whole entry, looked up): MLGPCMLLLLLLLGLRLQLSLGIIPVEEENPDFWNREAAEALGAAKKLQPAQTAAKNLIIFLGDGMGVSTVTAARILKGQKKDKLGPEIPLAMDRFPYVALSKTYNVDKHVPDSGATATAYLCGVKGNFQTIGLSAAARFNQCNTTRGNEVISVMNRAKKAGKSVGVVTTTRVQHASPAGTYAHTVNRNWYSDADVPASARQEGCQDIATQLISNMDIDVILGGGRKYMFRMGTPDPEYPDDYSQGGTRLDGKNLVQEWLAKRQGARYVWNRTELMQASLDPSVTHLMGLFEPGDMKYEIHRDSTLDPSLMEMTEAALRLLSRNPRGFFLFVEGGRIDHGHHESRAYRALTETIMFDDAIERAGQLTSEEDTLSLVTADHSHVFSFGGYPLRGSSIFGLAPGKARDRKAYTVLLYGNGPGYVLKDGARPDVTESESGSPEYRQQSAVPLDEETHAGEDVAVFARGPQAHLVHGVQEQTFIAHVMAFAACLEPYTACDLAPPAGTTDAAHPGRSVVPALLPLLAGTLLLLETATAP
Numbers without * were called inactive. In the library only some 7.6% were active in any assay of this set; here they are far more common.

`COC(=O)n1c(SC)nc2ccccc21` gave M1 antag -1.3, M1 ag 0.1 and PLAP act 1.1.
Screening CC(=O)c1cccc(NC(=O)Cc2cccs2)c1 returned M1 antag 0.63, M1 ag -0.68, Cav32 inh 1.3 and PLAP act 1.
O=C(O)c1ccccc1CSc1ncn[nH]1 was read as Cav32 inh -2 and PLAP act 1.2.
Cc1cccc(Nc2nc(-c3cccs3)cs2)n1 was read as Cav32 inh -0.4.
For O=C(CSc1ccccc1)NCc1ccco1 the results were Cav32 inh 0.85.
`Clc1ccccc1CSc1nc2ccncc2[nH]1` gave PLAP act 2.7*.
O=C1CC(c2ccccc2)n2nc(NS(=O)(=O)c3ccccc3)nc2N1 (centres undefined) was read as M1 antag 0.022, M1 ag -0.18, Cav32 inh -1.1 and PLAP act 2*.
O=C(NCCCc1ccccc1)C1CCN(c2nnc(-n3cccc3)s2)CC1 was read as M1 antag -0.3, M1 ag -1.3, Cav32 inh -1.6 and PLAP act 1.4.
NC(=O)C1CCN(CCCNC2CC(=O)N(Cc3ccc(N4CCCC4=O)cc3)C2=O)CC1 (centres undefined) was read as M1 antag 0.075, M1 ag 4.2* and Cav32 inh -0.6.
For CCOC(=O)c1sc(C)c2c1NC(c1ccc(N(C)C)cc1)NC2=O (centres undefined) the results were Cav32 inh -3.6* and PLAP act 0.9.
Screening COCCCn1c(N)c(-c2nc3ccccc3n2C)c2nc3ccccc3nc21 returned Cav32 inh -2.2 and PLAP act 2*.
For COc1ccc(-c2nnc3sc(C4CCCCC4)nn23)cc1OC the results were M1 antag 0.23, M1 ag 0.38, Cav32 inh 1.8 and PLAP act 2.1*.
`O=C(CSC1=NCCS1)N1CCOCC1` gave M1 antag 2.1*, M1 ag -1.5, Cav32 inh -1.5 and PLAP act 1.
`Cc1ccc(-c2cnc(NC(=O)c3cccc(Br)c3)s2)c(C)c1` gave Cav32 inh -2.1 and PLAP act 0.9.
For N#CC(c1cccc(C(F)(F)F)c1)(c1ncc(C(F)(F)F)cc1Cl)N1CCOCC1 (centres undefined) the results were Cav32 inh -4.3* and PLAP act 1.2.
For COc1ccc2c(Cl)c(C(=O)NCCCn3ccnc3)sc2c1Cl the results were Cav32 inh 1.6 and PLAP act 0.8.
Screening O=c1cc(N2CCc3ccccc3C2)[nH]c(=O)n1Cc1ccc(F)cc1 returned M1 antag 0.6, M1 ag 0.067 and Cav32 inh -4*.
`Cn1cccc1Cc1nnc(SCC(=O)Nc2ccc3c(c2)OCCO3)n1CCc1ccccc1` gave M1 antag 0.021, M1 ag 0.92, Cav32 inh -11* and PLAP act 1.5.
For CCn1c(=O)cc(OCC(=O)N2CCN(C(=O)c3ccco3)CC2)c2ccccc21 the results were M1 antag 0.19, M1 ag -1.5, Cav32 inh 1.1 and PLAP act 1.1.
Screening Cc1ccc2c(CC(=O)O)coc2c1C returned M1 antag -1.1, M1 ag -1.7, Cav32 inh 0.29 and PLAP act 1.
`Nn1c(SCc2nc3ccccc3[nH]2)nnc1-c1cccnc1` gave M1 antag 0.67, M1 ag 0.34, Cav32 inh -1.2 and PLAP act 2*.
Screening Cc1cc(=O)oc2cc(OCc3nnc(-c4ccccc4Br)o3)ccc12 returned M1 antag 0.79, M1 ag 0.19, Cav32 inh 1.5 and PLAP act 0.9.
Screening COc1cc(CNCc2ccccn2)ccc1OCc1c(Cl)cccc1Cl returned Cav32 inh -1.5 and PLAP act 2*.
CC(C)=CCCC(C)NC(=O)NC1CCCCC1 (centres undefined) was read as M1 antag 0.62, M1 ag 0.58 and Cav32 inh 1.4.
COc1ccc(OCC(O)CNc2ccc(Br)cc2)cc1 (centres undefined) was read as M1 antag -0.029, M1 ag 0.054, Cav32 inh -4.2* and PLAP act 1.
For COc1ccc(OC)c(NC(=S)N2CCN(C/C=C/c3ccccc3)CC2)c1 the results were Cav32 inh -1.1 and PLAP act 1.7.
`Cc1onc(-c2ccccc2Cl)c1C(=O)Oc1cc(N)n(S(=O)(=O)c2ccc(F)cc2)n1` gave M1 antag -0.21, M1 ag -0.33, Cav32 inh -0.57 and PLAP act 1.
O=C(C1=C[C@@H](c2ccccc2)C[C@@H](OCCCCO)O1)N1CCOCC1 was read as Cav32 inh 0.66.
